Compound activity as filed in PubChem.
S1P2 ag = S1P2 receptor agonists, primary screen, cell-based. activation, % at 4.5 µM. Sphingosine 1-phosphate receptor 2 (Homo sapiens), O95136. S1P2-expressing cell line, agonist reporter read-out. 97,000 compounds, 0.46% hits; in the data active means activation above about 16%
Target sequence (O95136 whole entry, looked up): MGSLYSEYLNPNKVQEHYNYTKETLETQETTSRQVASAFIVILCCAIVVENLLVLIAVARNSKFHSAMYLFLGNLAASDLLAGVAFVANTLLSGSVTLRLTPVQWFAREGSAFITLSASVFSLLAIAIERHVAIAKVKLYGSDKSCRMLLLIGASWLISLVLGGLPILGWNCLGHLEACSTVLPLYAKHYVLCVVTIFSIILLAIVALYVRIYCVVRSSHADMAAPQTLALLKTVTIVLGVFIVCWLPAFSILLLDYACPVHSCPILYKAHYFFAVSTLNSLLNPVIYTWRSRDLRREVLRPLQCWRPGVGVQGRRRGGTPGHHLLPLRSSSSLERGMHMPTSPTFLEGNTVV
S1P2 blocker = human S1P2 receptor antagonists, primary screen, cell-based; Sphingosine 1-phosphate receptor 2 (Homo sapiens), O95136; cell-based S1P2 antagonist assay, inhibition at 5 uM; 97,000 compounds, 0.21% hits; inhibition, % at 5 µM; in the data active means inhibition above about 45%;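 further: CRE beta-lactamase reporter cells expressing human S1P2 stimulated with S1P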
GALR2 antag = GALR2 antagonists in receptor-expressing cells, primary screen; antagonist mode; inhibition, % at 4 µM; AID 828, 2007; 140,000 compounds, 0.39% hits; Galanin receptor type 2 (Homo sapiens), O43603; in the data active means inhibition above about 27%;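 further: cells stimulated with galanin 1-16 at roughly its EC80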
GALR2 ag = GALR2 receptor agonists, primary screen, cell-based; activation, % (test concentration not listed); 140,000 compounds, 0.48% hits; AID 803, 2007; GALR2-expressing cells, agonist activation read-out; in the data active means activation above about 5%, passing the limit was not always enough
Each line names hits and unclear results; the compound was inactive in the other large screens. A selection: hits, their analogues and other compounds. The true share with any hit is near 1.2%.

COc1cccc(NC(=O)c2cn(C)c(=O)c3cc(OC)c(OC)cc23)c1	S1P2 ag 28
O=c1cc(/C=C/c2ccccc2)oc2ccccc12	none
Clc1ccc2c(c1)C(c1cccs1)=NNC(c1cccnc1)=N2	none
CC(C)CC(COCc1ccc(F)cc1)N1CCN(C(=O)c2cccc(C(F)(F)F)c2)CCC1=O (stereo not given)	none (no result: S1P2 ag, S1P2 blocker)
Cc1ccnc(SCC(=O)Nc2sc3c(c2C#N)CCCC3)n1	S1P2 blocker 47
O=c1[nH][nH]c(-c2ccccc2)c1C=Nc1cccc(Cl)c1	none
CCn1c2ccccc2c2nc3cc(OC)c(OC)cc3nc21	S1P2 ag 23
COc1nc(Nc2ccc([N+](=O)[O-])cc2)nc(NC(C)C)n1	none (no result: S1P2 ag, S1P2 blocker)
O=S(=O)(NC1CCCCC1Oc1ccccc1)c1ccccc1 (stereo not given)	none (no result: S1P2 ag, S1P2 blocker)
COc1cc2c(cc1OC)C(c1ccc(-c3ccccc3Cl)o1)=NCC2	S1P2 ag 37
COc1cc2c(cc1OC)C(c1ccc(-c3ccc(Cl)c(Cl)c3)o1)=NCC2	S1P2 ag 19
CCC(Sc1nc2cc(OC)c(OC)cc2c(=O)n1Cc1ccco1)C(=O)NCCOC (stereo not given)	S1P2 ag 18
CCOc1ccc2cc(/C=C/C(=O)c3ccco3)c(Cl)nc2c1	GALR2 antag 32
COc1ccc(/C=N\NC(=O)C2=NNC(=O)C2C)cc1 (stereo not given)	none
CN(C)c1ccc(/C=N/NC(=O)CN(c2ccccc2Cl)S(C)(=O)=O)cc1Br	S1P2 ag 17
Cn1c(SC2=CS(=O)(=O)c3ccccc32)nc2ccccc21	S1P2 blocker 62
COc1cc2c(cc1OC)C(COc1ccc(F)cc1)N(C(=O)c1ccco1)CC2 (stereo not given)	none
O=C(COc1ccccc1)Nc1ccc(OC(F)(F)C(F)F)c(NC(=O)COc2ccccc2)c1	none
O=C(N/N=C\c1cc(Cl)ccc1O)c1ccc(S(=O)(=O)N2CCCCC2)cc1	GALR2 ag 6.9 (no result: S1P2 ag, S1P2 blocker)
COc1ccc(CC(=O)NCc2nnc(SCc3ccc(C)cc3)n2C)cc1	none (no result: S1P2 ag, S1P2 blocker)
COc1ccc(/C=N/Nc2snc(SC)c2C#N)cc1OC	GALR2 ag 5.1
CCCCCC(=O)NC(=S)Nc1ccc(Cl)cn1	none (no result: S1P2 ag, S1P2 blocker)
COc1ccc(NS(=O)(=O)c2ccc(NC(=O)c3ccc(N(C)S(C)(=O)=O)cc3)cc2)c(OC)c1	none (no result: S1P2 ag, S1P2 blocker)
COc1ccc(N=C2S/C(=C\c3ccc(N4CCOCC4)o3)C(=O)N2CCc2c[nH]c3ccccc23)cc1	S1P2 blocker 48
Cc1ccc(-c2nn3c(C)nnc3s2)cc1NC(=O)c1ccc(-c2ccc(Cl)cc2Cl)o1	GALR2 ag 6.8 (no result: S1P2 ag, S1P2 blocker)
Cc1oc2cc3oc(=O)c4c(c3cc2c1C)CCC4	none
Cc1[nH]c2ccc(OCc3ccccc3)cc2c1CCN1C(=O)OC(C)(C)C1(C)O (stereo not given)	none
CCOC(=O)c1[nH]c2ccc(F)cc2c1NC(=O)c1cc(OC)c(OC)c(OC)c1	S1P2 ag 18
COc1ccc2cc3c(N)nn(C(=O)c4cccc([N+](=O)[O-])c4)c3nc2c1	GALR2 ag 8.0 (no result: S1P2 ag, S1P2 blocker)
Cc1ccc(-c2cc(-c3ccc(Cl)cc3)c(C#N)c(N)n2)o1	S1P2 ag 19, GALR2 ag 13
Nc1c(C(=O)c2ccccc2)sc2c1c(=O)[nH]c(=O)n2-c1ccccc1	none (no result: S1P2 ag, S1P2 blocker)
CCOc1cc(CNCCc2ccc(S(N)(=O)=O)cc2)ccc1OCc1ccc(Cl)cc1	S1P2 blocker 61
COC(=O)c1c(N2C(=O)[C@H]3[C@@H](C2=O)[C@]2(C(=O)Nc4c(C)cccc42)N2CCC[C@@H]32)sc(C)c1C	none (no result: S1P2 ag, S1P2 blocker)
CC(=O)N1CCC(=NNC(=O)c2cccs2)CC1	none (no result: S1P2 ag, S1P2 blocker)
Cc1ccc(S(=O)(=O)Nc2cc(-c3nn(C)c(=O)c4ccccc34)ccc2N2CCOCC2)cc1	S1P2 ag 17
COc1ccccc1CCNCc1ccc(OC)c(OCc2ccccc2)c1	S1P2 blocker 48
CCn1c(=O)cc(SCC(=O)Nc2cc(OC)c(OC)c(OC)c2)c2ccccc21	S1P2 ag 20
Nc1c(C(=O)NCc2ccc(F)cc2)c2nc3ccccc3nc2n1CCCN1CCOCC1	S1P2 ag 45, GALR2 ag 41
C=CCC1CCCC(=O)N2CC[C@H](O)C12 (stereo not given in full)	none (no result: S1P2 ag, S1P2 blocker)
CC1(C)CC(=O)C(C=Nc2ccc3[nH]ncc3c2)=C(O)C1	none
CCOC(=O)c1sc2c(c1C)C(c1cccs1)C1=C(CCCC1=O)N2 (stereo not given)	S1P2 ag 31, GALR2 ag 9.2
O=C(COC(=O)c1cc(-c2cccc3ccccc23)nc2ccccc12)NC1CCS(=O)(=O)C1 (stereo not given)	none (no result: S1P2 ag, S1P2 blocker)
O=C1c2cccc3c([N+](=O)[O-])ccc(c23)C(=O)N1c1ccc(Cl)cn1	S1P2 blocker 71
CCCn1nc(NC(=O)c2ccncc2)c2cc3ccccc3nc21	none
Cc1cc(C(=O)CN2C(=O)NC(C)(c3cccc(Br)c3)C2=O)c(C)n1Cc1ccco1 (stereo not given)	S1P2 ag 36
Cc1ccc(-c2nc(CSCC(=O)NCCN3CCN(Cc4ccccc4)CC3)c(C)o2)cc1	S1P2 blocker 47
O=C(NC1CCCCC1)N(C1=NCCCCC1)c1ccc(Br)cc1	none (no result: S1P2 ag, S1P2 blocker)
CN(C)c1ccc(-c2nn3c(-c4ccc(Cl)cc4Cl)nnc3s2)cc1	GALR2 ag 6.0 (no result: S1P2 ag, S1P2 blocker)
N#CCSc1nnc(-c2ccccc2)c(-c2ccccc2)n1	S1P2 ag 16
COc1ccc(N2CCN(C(=O)CC34CC5CC(CC(C5)C3)C4)CC2)c([N+](=O)[O-])c1	none (no result: S1P2 ag, S1P2 blocker)
COc1ccc(C2CC(=O)c3ccccc3O2)cc1 (stereo not given)	none (no result: S1P2 ag, S1P2 blocker)
CC(C)n1c(SCC(=O)Nc2ccccc2)nc2c1c(=O)n(C)c(=O)n2C	none
CCCc1nc2ccccc2c(C(=O)OCC(=O)Nc2ccc(S(=O)(=O)N3CCOCC3)cc2)c1CC	none
CCn1c(C)cc(/C=C2/NC(=O)N(CC(=O)Nc3cccc(C)c3)C2=O)c1C	GALR2 ag 8.0 (no result: S1P2 ag, S1P2 blocker)
COc1ccc(S(=O)(=O)N2CCN(c3ccc4nnc(-c5ccc(F)cc5)n4n3)CC2)cc1	S1P2 blocker 48
CC/C(O)=C(\C#N)c1nnc2n1CCCCC2	none
COc1cc2c(cc1OC)C(c1ccc(-c3cc(Cl)ccc3Cl)o1)=NCC2	S1P2 ag 39
CC1=NOC(=O)/C1=C\c1ccc(-c2cc(Cl)ccc2Cl)o1	none
O=C1c2cccc3c(N4CCCCC4)ccc(c23)C(=O)N1c1ccc(Cl)cn1	S1P2 blocker 51
CC(NC(=O)CSCc1ccccc1Br)c1ccccc1 (stereo not given)	none (no result: S1P2 ag, S1P2 blocker)
O=C(NCCN1CCN(c2ccccc2F)CC1)C1CC(=O)N(C2CCCC2)C1 (stereo not given)	S1P2 ag 21
COc1cc(OC)cc(C(=O)Nn2cc(C(=O)Nc3ccc(F)cc3F)c3ccccc3c2=O)c1	none (no result: S1P2 ag, S1P2 blocker)
O=C(Oc1ccccc1)N1CCN(c2ccc(F)cc2)CC1	none
O=C(Nc1ccc2c(c1)OCO2)C1CCCN1C(=O)OCc1ccccc1 (stereo not given)	none (no result: S1P2 ag, S1P2 blocker)
Oc1cccc(C(=S)N2CCN(Cc3ccccc3)CC2)c1	S1P2 ag 56
Cc1cc(-c2cc(-c3ccc(Cl)cc3)nc(N)c2C#N)co1	S1P2 ag 19, GALR2 ag 9.9
CCCCN1C(=O)c2ccc(C(=O)NCCN3C(=O)S/C(=C\c4cccnc4)C3=O)cc2C1=O	none (no result: S1P2 ag, S1P2 blocker)
CCCCCOC(=O)c1[nH]c2c(c1C)C(=O)CC(c1ccco1)C2 (stereo not given)	GALR2 antag 35 (no result: S1P2 ag, S1P2 blocker)
